Our source for the composite z-score and z-score values is PubChem BioAssay.

Assay [1] concerns Plasmodium falciparum Sir2 (PF13_0152, Sir2A). The assay can be described thus: Plasmodium falciparum Sir2A binding compounds – biochemical, small-molecule microarray, 635 nm fluorescence, primary screen (AID 1098).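 Note: score merges spot fluorescence intensity with its signal-to-noise ratio.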 The following applies: fluorescence 635 nm, higher = more signal.
Assay [2] can be described thus: probe aDKK1 binding to arrayed compounds – biochemical, biotinylated probe, 635/667 nm fluorescence, primary screen (AID 1099).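 Note: score merges 667nm spot fluorescence with signal to noise across triplicate slides.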 As to conditions: small-molecule microarray, higher = more signal.
Assay [3] in a line: probe aCHRDL2 binding to arrayed compounds – biochemical, biotinylated probe, 635/667 nm fluorescence, primary screen (AID 1100). As to conditions: small-molecule microarray, higher = more signal.
The nature of assay [4]: change in splice reporter luminescence, either direction, cell-based, HEK293, spliceosome inhibition project, primary screen (AID 1101).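 Note: HEK293 cells carrying a splicing-competent luciferase reporter gene; test concentration not given here.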 The following applies: HEK293 splicing luciferase reporter, 24 h, higher = more signal, called active from +8 up or from −8 down.
In assay [5] the target is Fibroblast growth factor 10 (Homo sapiens) (UniProt O15520). The assay can be described thus: compounds binding fibroblast growth factor 10 – biochemical, small-molecule microarray, 635 nm fluorescence, primary screen (AID 1102). The following applies: FGF10 binding, fluorescence 635 nm, higher = more signal.
Sequence of Fibroblast growth factor 10 (Homo sapiens) (O15520 whole entry, looked up): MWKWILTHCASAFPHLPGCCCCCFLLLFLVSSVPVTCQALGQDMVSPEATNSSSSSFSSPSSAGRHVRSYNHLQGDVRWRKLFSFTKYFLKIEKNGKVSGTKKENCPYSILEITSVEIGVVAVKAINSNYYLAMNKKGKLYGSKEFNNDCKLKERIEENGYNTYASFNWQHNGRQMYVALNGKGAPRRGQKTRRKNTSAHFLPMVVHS
The test system of assay [6] is glycogen synthase kinase-3 (GSK3A per assay name; protocol says GSK3B). Briefly: compounds binding glycogen synthase kinase-3 – biochemical, small-molecule microarray, 635 nm fluorescence, GSK3A, primary screen (AID 1103). Note: the record names both GSK3A and GSK3B. As to conditions: fluorescence 635 nm, higher = more signal.
Assay [7] deals with Epidermal growth factor receptor (Homo sapiens) (UniProt P00533). Briefly: compounds binding epidermal growth factor receptor – biochemical, small-molecule microarray, 635 nm fluorescence, primary screen (AID 1104).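 Note: score merges 667 nm emission intensity with spot signal to noise over triplicate slides.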 As to conditions: EGFR binding, higher = more signal.
Sequence of Epidermal growth factor receptor (Homo sapiens) (P00533 whole entry, looked up): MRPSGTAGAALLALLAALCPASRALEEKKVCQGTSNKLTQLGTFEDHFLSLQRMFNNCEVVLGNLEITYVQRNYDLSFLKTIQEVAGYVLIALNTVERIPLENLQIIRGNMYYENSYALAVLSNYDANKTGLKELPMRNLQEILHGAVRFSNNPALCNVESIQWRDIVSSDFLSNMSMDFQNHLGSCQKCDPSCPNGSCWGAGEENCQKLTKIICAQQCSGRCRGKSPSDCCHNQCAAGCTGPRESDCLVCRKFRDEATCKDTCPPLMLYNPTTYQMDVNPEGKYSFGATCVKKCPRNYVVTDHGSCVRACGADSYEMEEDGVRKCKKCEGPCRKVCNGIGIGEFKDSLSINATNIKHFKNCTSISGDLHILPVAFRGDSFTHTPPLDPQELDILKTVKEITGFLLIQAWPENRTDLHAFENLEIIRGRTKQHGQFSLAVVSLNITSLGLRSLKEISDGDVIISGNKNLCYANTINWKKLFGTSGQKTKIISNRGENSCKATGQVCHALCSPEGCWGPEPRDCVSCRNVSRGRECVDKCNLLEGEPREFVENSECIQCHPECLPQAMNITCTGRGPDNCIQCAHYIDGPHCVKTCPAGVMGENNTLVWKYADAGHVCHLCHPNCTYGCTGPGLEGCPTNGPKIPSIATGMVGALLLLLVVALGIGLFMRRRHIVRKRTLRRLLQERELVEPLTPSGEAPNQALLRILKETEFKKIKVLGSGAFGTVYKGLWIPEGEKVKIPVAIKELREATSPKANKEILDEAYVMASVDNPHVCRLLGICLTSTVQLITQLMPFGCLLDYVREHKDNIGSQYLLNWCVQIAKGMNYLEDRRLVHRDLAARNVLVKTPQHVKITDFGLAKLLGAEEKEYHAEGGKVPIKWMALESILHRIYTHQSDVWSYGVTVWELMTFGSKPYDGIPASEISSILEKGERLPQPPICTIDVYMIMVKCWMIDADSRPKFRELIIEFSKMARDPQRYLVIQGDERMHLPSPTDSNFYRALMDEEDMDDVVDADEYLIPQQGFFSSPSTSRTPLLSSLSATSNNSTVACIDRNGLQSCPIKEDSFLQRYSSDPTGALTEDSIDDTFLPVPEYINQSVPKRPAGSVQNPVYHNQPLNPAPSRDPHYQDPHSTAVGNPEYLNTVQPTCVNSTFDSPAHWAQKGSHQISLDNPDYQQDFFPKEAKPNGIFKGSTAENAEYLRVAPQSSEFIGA
Assay [8] has as its target Follistatin-related protein 3 (Homo sapiens) (UniProt O95633). The assay can be described thus: compounds binding follistatin-related protein 3 – biochemical, small-molecule microarray, 635 nm fluorescence, primary screen (AID 1105).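 Note: score merges emission near 667 nm and signal to noise per printed spot across three slides.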 As to conditions: FSTL3 binding, higher = more signal.
In assay [9] the target is Dickkopf-related protein 1 (Homo sapiens) (UniProt O94907). The assay can be described thus: small molecules binding DKK1 protein – biochemical, small-molecule microarray, 635 nm fluorescence scan, primary screen (AID 1106).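 Note: score merges emission near 667 nm with signal to noise over three replicate slides.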 As to conditions: higher = more signal.
Sequence of Dickkopf-related protein 1 (Homo sapiens) (O94907 whole entry, looked up): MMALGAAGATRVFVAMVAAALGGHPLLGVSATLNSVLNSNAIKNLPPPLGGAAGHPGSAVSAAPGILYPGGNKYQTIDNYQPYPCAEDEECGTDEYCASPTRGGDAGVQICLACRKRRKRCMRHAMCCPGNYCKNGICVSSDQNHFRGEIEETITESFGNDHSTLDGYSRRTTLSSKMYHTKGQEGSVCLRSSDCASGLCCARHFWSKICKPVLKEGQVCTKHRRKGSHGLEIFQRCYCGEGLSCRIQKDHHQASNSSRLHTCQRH
Assay [10] deals with Inhibin beta A chain (activin A). The assay can be described thus: small molecules binding activin A – biochemical, small-molecule microarray, 635 nm fluorescence scan, primary screen (AID 1107).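 Note: mouse activin A protein probed at 4.33 µg/mL on printed slides; score merges bound-protein fluorescence near 667 nm with spot signal-to-noise.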 The following applies: INHBA, higher = more signal.
In assay [11] the test system is Human papillomavirus type 1a protein E7 (residues 44-93). Briefly: small molecules binding HPV E7 44-93 – biochemical, small-molecule microarray, residues 44-93, 635 nm fluorescence, primary screen (AID 1108).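 Note: E7 fragment applied at 1 µg/mL in TBST for 1 h at 4 C; score combines spot fluorescence with its signal to noise ratio.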 As to conditions: fluorescence 635 nm, higher = more signal.
Assay [12] can be described thus: hepatitis C replication reporter changes, two-sided – Huh7 cells, luciferase reporter, HCV replication inhibitor project, primary screen (AID 1109).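 Note: huh7 hepatoma cells harbouring a luciferase neomycin HCV replicon reporter; luciferase luminescence as measure of HCV replicon replication; test concentration not given here.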 The following applies: Huh7 HCV replicon luciferase reporter, 48 h; higher = more signal. Background: Reporter assays use an easily measured gene product as a stand-in for the process of interest.
For assay [13], the target named is Left-right determination factor 2 (Homo sapiens) (UniProt O00292). The assay can be described thus: small molecules binding LEFTY2 protein – biochemical, small-molecule microarray, 635 nm fluorescence scan, primary screen (AID 1110). As to conditions: higher = more signal.
Sequence of Left-right determination factor 2 (Homo sapiens) (O00292 whole entry, looked up): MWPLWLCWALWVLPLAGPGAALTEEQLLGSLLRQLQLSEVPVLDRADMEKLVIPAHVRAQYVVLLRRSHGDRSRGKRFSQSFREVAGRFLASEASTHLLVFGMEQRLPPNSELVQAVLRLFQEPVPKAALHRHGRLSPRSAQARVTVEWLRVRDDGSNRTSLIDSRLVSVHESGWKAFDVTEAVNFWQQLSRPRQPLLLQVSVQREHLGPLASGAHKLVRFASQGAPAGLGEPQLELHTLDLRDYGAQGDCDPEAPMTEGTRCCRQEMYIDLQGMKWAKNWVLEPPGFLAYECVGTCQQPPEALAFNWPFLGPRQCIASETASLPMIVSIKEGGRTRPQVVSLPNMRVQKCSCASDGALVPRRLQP
Assay [14] concerns the target Calmodulin-1 (Homo sapiens) (UniProt P0DP23). Briefly: small molecules binding calmodulin-1 with EGTA – biochemical, small-molecule microarray, Cy5-labelled CALM1, profiling panel (AID 1111).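 Note: labelled calmodulin applied in Tris saline Tween buffer holding calcium plus EGTA and DTT.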 As to conditions: Cy5-CALM1 binding fluorescence, higher = more signal.
Assay [15] has the same target. The assay can be described thus: small molecules binding Ca-loaded calmodulin-1 – biochemical, small-molecule microarray, Cy5-labelled CALM1, plus calcium, artefact control for SMM control-protein annotation, profiling panel (AID 1112).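 Note: score merges spot fluorescence with signal to noise from triplicate slides.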 As to conditions: Cy5-CALM1 binding fluorescence, higher = more signal.
Assay [16] can be described thus: probe aWnt5a binding to arrayed compounds – biochemical, biotinylated probe, 635/667 nm fluorescence, primary screen (AID 1113).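 Note: score merges 667 nm fluorescence intensity with signal-to-noise per printed feature.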 The following applies: small-molecule microarray, higher = more signal.
The nature of assay [17]: probe aShh binding to arrayed compounds – biochemical, biotinylated probe, 635/667 nm fluorescence, primary screen (AID 1114).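 Note: probe is biotin-labelled aShh protein from a stem cell growth factor screen; measures binding of labelled protein to compounds printed on the slide; score merges feature fluorescence at 667 nm with signal-to-noise.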 As to conditions: small-molecule microarray, higher = more signal.
A short description of assay [18]: probe aNog binding to arrayed compounds – biochemical, biotinylated probe, 635/667 nm fluorescence, primary screen (AID 1115).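 Note: probe is biotinylated aNog protein used at 0.15 µg/mL for 1 h at 4 C; z-score combines 667 nm fluorescence of each spot with its signal to noise.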 As to conditions: small-molecule microarray, higher = more signal.
Assay [19] has as its target Torsin-1A-interacting protein 1 (Homo sapiens) (UniProt Q5JTV8). The assay can be described thus: compound microarray binding of lysate hLAP1 – cell lysate, small-molecule microarray, COS7 lysate, 635/667 nm fluorescence, primary screen (AID 1116). The following applies: 635 nm fluorescence, higher = more signal.
Assay [20] has as its target Alpha-bungarotoxin (Bungarus multicinctus) (UniProt P60615). Briefly: compounds binding labelled alpha-BTX control protein – biochemical, small-molecule microarray, Alexa647 label, 635/667 nm fluorescence, artefact control for SMM control protein annotation, profiling panel (AID 1117). As to conditions: alpha-BTX-A647 binding fluorescence, higher = more signal.

SMILES strings stand for the structures. Active and inactive are the calls of the source.

Sequence of Torsin-1A-interacting protein 1 (Homo sapiens) (Q5JTV8 whole entry, looked up): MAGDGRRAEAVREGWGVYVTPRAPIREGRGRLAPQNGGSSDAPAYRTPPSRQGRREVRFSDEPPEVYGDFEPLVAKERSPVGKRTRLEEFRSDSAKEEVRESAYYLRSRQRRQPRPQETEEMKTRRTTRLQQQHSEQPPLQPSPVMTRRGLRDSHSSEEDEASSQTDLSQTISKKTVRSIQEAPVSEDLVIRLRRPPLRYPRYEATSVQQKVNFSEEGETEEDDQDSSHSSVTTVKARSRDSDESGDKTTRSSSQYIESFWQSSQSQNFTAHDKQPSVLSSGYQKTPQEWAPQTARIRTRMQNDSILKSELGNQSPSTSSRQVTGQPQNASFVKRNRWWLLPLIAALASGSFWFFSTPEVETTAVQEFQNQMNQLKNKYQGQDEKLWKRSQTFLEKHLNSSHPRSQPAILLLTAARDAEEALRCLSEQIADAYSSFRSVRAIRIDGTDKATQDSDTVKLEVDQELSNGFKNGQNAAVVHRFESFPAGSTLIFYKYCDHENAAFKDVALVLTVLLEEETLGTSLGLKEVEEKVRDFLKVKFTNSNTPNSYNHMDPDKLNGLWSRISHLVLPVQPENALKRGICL
Sequence of Alpha-bungarotoxin (Bungarus multicinctus) (P60615 whole entry, looked up): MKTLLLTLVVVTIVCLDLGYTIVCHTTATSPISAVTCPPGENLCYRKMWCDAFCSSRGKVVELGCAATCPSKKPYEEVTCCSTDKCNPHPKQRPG
Sequence of Follistatin-related protein 3 (Homo sapiens) (O95633 whole entry, looked up): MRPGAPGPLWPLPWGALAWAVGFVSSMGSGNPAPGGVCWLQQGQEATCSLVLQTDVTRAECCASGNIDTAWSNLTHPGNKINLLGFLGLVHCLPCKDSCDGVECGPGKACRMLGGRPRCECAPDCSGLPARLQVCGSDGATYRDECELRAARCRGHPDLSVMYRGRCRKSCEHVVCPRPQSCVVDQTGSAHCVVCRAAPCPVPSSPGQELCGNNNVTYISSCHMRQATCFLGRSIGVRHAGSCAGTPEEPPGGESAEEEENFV

In the case of `CC(C)=CCCC(C)=CCON=C1C[C@@H](O)[C@@H](O)[C@@H]2[C@@H]3C(=O)N(C[C@@H]4CCCO4)C(=O)[C@@H]3CC[C@@H]12`, the composite z-score in assay [1] was 0.998; in assay [2], -0.364; in [3], -0.753; in assay [5], 1.33; in [6], 1.29; in assay [7], 1.15. For the same molecule, the composite z-score is 1.37 in assay [8]; 1.37 in [9]; 1.52 in assay [10]; 1.38 in [11]; 0.763 in assay [13]; -0.599 in assay [14]. For the same molecule, the composite z-score was -1.4 in [15]; -0.104 in [16]; -0.243 in [17]; -0.319 in assay [18]; 0.101 in [19]; 0.488 in [20]. Moreover, the z-score in assay [4] is 0.363 (inactive); in [12], 0.398.
As to `CC(C)CON=C1C[C@@H](O)[C@@H](O)[C@@H]2[C@@H]3C(=O)N([C@@H](C)c4ccccc4)C(=O)[C@@H]3CC[C@H]12`, the composite z-score in [1] was 0.43; in assay [2], -0.325; in assay [3], -0.565; in assay [5] it was 1.07; in [6], 0.778; in [7], 0.39. Moreover, the composite z-score is 1.24 in assay [8]; 0.76 in [9]; -0.204 in [10]; 1.36 in assay [11]; 0.756 in assay [13]; 0.336 in assay [14]. Moreover, the composite z-score was -0.351 in assay [15]; -0.124 in [16]; -0.0011 in [17]; -0.0308 in assay [18]; 0.619 in assay [19]; 0.922 in [20]. Moreover, the z-score in [4] is 0.115 (inactive); in assay [12], 0.775.
Consider `CCc1cc2c(nc1CC)CCN(CCC(C)=NOC[C@@H](O)COCc1ccco1)C2`, for which the composite z-score in assay [1] amounted to 1.54; in assay [2], 0.0564; in assay [3], 0.202; in [5], 0.529; in assay [6], 1.3; in assay [7], 1.78. In addition, the composite z-score in [8] was 1.5; in [9], 1.7; in assay [10], 2.1; in [11] it was -1.51; in [13], 1.48; in [14], -0.729. Moreover, the composite z-score was -1.77 in assay [15]; 0.0663 in assay [16]; 0.547 in assay [17]; -0.0965 in [18]; 1.11 in assay [19]; 0.64 in [20]. For the same molecule, the results for the z-score in [4] and in assay [12] were -0.0287 (inactive) and -1.59, respectively.
As for `O=C1NC(=O)C2C1C=CC(C(O)Cc1ccccc1)N2Nc1ccccn1` (stereo not given), the composite z-score in assay [1] is 0.0468; in assay [2], 0.133; in [3], -0.321; in assay [5] it was 0.156; in assay [6] it was 0.0157; in assay [7] it was 0.377. Further, the composite z-score in assay [8] is 0.233; in [9] it was 0.0833; in [10] it was 0.97; in [11] it was 0.555; in assay [13] it was 0.185; in assay [14], 0.0084. The composite z-score was -0.541 in [15]; 0.0328 in assay [16]; -0.0793 in [17]; 0.342 in assay [18]; 0.818 in assay [19]; 1.34 in assay [20]. The z-score is -0.818 (inactive) in [4] and -0.377 in assay [12].
In the case of `CC(C)[C@@H](OCc1ccccc1)[C@H](C)C=NOC[C@@H](C)[C@H](OCc1ccccc1)C(C)C`, the composite z-score in assay [1] is 0.556; in [2] it was -0.319; in assay [3] it was -0.552; in assay [5], 0.5; in assay [6] it was -0.076; in assay [7] it was 0.363. For the same molecule, the composite z-score in [8] is 0.303; in [9], 0.429; in assay [10], -0.0094; in assay [11], 0.255; in assay [13] it was 0.885; in assay [14], 0.148. The composite z-score in assay [15] was -0.546; in assay [16], -0.101; in assay [17] it was -0.0685; in [18], -0.132; in assay [19], 0.0528; in assay [20] it was 0.312. In addition, the values for the z-score in assay [4] and in assay [12] were 0.741 (inactive) and -0.534, respectively.
With `O=C1O[C@@H](c2ccccc2)[C@@H](c2ccccc2)N2[C@@H](c3ccccc3OCCO)[C@]3(C(=O)Nc4ccc(C#CCCO)cc43)[C@@H](C(=O)O)[C@H]12`, the composite z-score was 1.58 in [1]; -0.878 in [2]; -0.721 in assay [3]; 0.608 in assay [5]; 1.03 in [6]; -0.0589 in assay [7]. In addition, the composite z-score is 0.14 in [8]; -0.167 in [9]; 1.24 in [10]; 1.42 in [11]; -0.28 in assay [13]; 1.04 in [14]. Besides, the composite z-score in assay [15] turned out to be 0.734; in assay [16], 0.385; in assay [17], 0.633; in assay [18], 1.32; in assay [19], 1.17; in assay [20] it was 2.53. Besides, the z-score in assay [4] was -2.02 (inactive); in assay [12] it was -1.99.
